Paper PMC4336329 (PLoS ONE, 2015)
The campaign covered roughly 310,000 compounds. About 14,000 (4.5%) showed an effect of 50% or more. The effect is printed as a negative number. The list comes from a sample in which strong results are over-represented; it also holds similar structures and randomly drawn compounds.

Biological target: human ether-à-go-go-related gene (hERG) potassium channel (human, UniProt Q12809)
Experiment: primary screen, population patch clamp on CHO cells stably expressing hERG; higher = less effect of the substance
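Also: peak tail current of the secondary pulse compared with the same well before compound.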

Chain of human ether-à-go-go-related gene (hERG) potassium channel (Q12809 whole entry, looked up): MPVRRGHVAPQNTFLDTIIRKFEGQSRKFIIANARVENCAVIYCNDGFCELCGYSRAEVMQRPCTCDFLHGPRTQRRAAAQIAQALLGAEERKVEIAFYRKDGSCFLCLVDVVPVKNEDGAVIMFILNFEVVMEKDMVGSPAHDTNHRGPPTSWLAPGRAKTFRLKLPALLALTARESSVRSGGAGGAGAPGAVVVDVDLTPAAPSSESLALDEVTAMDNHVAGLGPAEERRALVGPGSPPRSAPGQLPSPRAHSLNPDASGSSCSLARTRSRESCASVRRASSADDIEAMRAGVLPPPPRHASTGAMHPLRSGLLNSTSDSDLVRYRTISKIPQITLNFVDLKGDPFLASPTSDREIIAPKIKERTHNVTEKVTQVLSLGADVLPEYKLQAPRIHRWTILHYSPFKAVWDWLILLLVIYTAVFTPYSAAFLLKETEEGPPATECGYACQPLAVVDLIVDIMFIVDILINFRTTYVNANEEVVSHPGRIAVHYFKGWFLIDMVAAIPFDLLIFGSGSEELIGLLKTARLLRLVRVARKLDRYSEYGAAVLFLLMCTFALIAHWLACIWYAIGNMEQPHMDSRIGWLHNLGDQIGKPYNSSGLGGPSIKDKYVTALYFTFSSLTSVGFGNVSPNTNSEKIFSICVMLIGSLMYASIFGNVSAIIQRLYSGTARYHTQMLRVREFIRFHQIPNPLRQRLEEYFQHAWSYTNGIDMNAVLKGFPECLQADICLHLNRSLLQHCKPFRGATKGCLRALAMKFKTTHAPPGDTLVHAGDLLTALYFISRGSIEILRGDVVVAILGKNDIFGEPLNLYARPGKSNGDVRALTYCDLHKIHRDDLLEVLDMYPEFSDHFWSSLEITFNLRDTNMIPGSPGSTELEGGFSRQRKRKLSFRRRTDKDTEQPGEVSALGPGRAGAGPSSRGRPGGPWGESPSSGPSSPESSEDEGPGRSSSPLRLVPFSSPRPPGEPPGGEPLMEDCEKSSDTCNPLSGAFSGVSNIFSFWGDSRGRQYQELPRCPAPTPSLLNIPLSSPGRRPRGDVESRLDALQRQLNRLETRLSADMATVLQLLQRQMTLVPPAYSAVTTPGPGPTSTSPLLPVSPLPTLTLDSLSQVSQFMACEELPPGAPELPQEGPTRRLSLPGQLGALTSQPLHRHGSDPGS

SMILES	hERG current change (%, negative = inhibition) at 10uM [%]
O=C(Nc1ccc(-c2nc3ccccc3[nH]2)cc1)c1ccco1	-18.4
N/C(=N\OC(=O)CSc1ccccc1)c1ccncc1	0.55
O=C(Nc1cc(S(=O)(=O)N2CCOCC2)ccc1N1CCOCC1)c1cnccn1	-42.7
CCc1ccc2oc(-c3ccc(OC)cc3)cc(=[NH+]c3cccc(C(=O)O)c3)c2c1.F[B-](F)(F)F	5
COc1ccc(-c2cnc3n2CCCCC3)cc1	-33.1
Cn1c(Nc2ccccc2)nc2ccccc21	1.74
c1ccc(-c2nnsc2Sc2ccccn2)cc1	3.35
Cc1ccc(NC(=O)CNC(=O)c2ccc3c(c2)OCO3)nc1	1.63
CCN1CCN(CCCNC(=O)c2ccc(NC(=O)C3=C(C)OCCS3)cc2)CC1	17.6
N#CCc1nc(CSc2nc3ccccc3s2)cs1	-2.16
CC1CCN(CCOCCOc2ccccc2Br)CC1	-30.1
CCN(CC(=O)NCc1ccc(Cl)cc1)C(=O)CSc1ccc(Br)cc1	-79.2
COc1ccc(CN(C(=O)c2cc(=O)c3ccccc3o2)C2CCS(=O)(=O)C2)cc1 (stereo not drawn)	-30.4
O=C(COC(=O)c1cn(-c2ccccc2)nc1-c1cccnc1)NC1CC1	-0.964
C=CCN(CC(=O)NCc1ccc(OC)cc1)C(=O)c1csnn1	-16.7
O=C(CN1CCCCC1)NC(=O)NCc1ccccc1	14.3
FC(F)Oc1ccc(NC(=S)Nc2ccc3cn[nH]c3c2)cc1	-79.5
O=C(O)c1ccccc1-c1ccccc1C(=O)Nc1ccccc1-c1ccccc1	19.8
Clc1ccc2c(N3CCOCC3)ccnc2c1	-17.1
CCCN1CCN(C(=O)c2nn(-c3ccc(OC)cc3)c(=O)c3c2c2ccccc2n3C)CC1	-3.71
CC(C(=O)N1CCN(c2ccc([N+](=O)[O-])cc2)CC1)N1C(=O)C2CC=CCC2C1=O (stereo not drawn)	-72.2
CCOC(=O)COc1cc(O)c2c(=O)cc(-c3ccccc3)oc2c1	12
CCCc1c(C(=O)N/N=C(/C)c2ccncc2)nnn1-c1nonc1N	0.629
O=C(Nc1nnc(-c2ccccc2)o1)c1cc(-c2cccs2)nc2ccccc12	2.29
